# Hits are enriched below; roughly 0.58% of the tested compounds scored in any of these assays.
# BioA inh: BioA (M. tuberculosis) enzyme inhibition. actives 0.096% (n = 360,000). AID 602481. purified M. tuberculosis BioA enzyme, plate reader. inhibition, % at 9.99 µM; in the data active = inhibition above about 40%; inconclusive = no clear call, values can overlap the other calls
# BH1578 lux ind: quorum light induction in luxS cqsA deficient V. cholerae | V. cholerae BH1578 lux reporter, luminescence, 6 h | activation, % at 18.7 µM | actives 0.16% (n = 350,000) | AID 588436; in the data active = activation mostly above about 9.7%, no sharp cut-off; inconclusive = no clear call, values can overlap the other calls; inactive = mostly below about 3.7%
# Yp Topo-I inh: blocks Yersinia pestis topoisomerase I activity; activity, % at 10 µM; AID 504884; Y. pestis Topo-I cleavage product accumulation, plate reader; actives 0.064% (n = 360,000); in the data active = activity above about 50%, passing the limit was not always enough; inconclusive = no clear call, values can overlap the other calls
# TcdB GH inh: blocks C. difficile toxin B glycohydrolase activity; AID 652162; P18177; TcdB glycohydrolase enzymatic assay, plate reader; actives 0.24% (n = 350,000); inhibition, % at 9.99 µM; in the data active = inhibition above about 10%
# FadD28 binding: inhibitors of Mycobacterium tuberculosis FadD28 bisubstrate binding | inhibition, % at 12.5 µM | AID 588549 | actives 0.22% (n = 360,000) | FadD28 bisubstrate probe binding, fluorescence polarization; in the data active = inhibition above about 8.5%, passing the limit was not always enough; inconclusive = no clear call, values can overlap the other calls
# Active calls of the source: *; i = inactive; u = inconclusive; x = no result given.
SMILES,BioA inh,BH1578 lux ind,Yp Topo-I inh,TcdB GH inh,FadD28 binding
CCOCCCNC(=O)C1CC(=O)N(CCc2ccc(C)cc2)C1 (stereo not given),-1,0,2,0,2
Cc1ccc(SCCC(=O)N/N=C/c2cccnc2)cc1,x,0,7,10*,-5
CCc1ccccc1NC(=O)CN1CCN(CC(=O)NCc2ccc(Cl)cc2)CC1,4,-1,16,14*,-4
COc1ccc(C(=O)NCC2(c3ccc(OC)c(OC)c3)CCCC2)cc1OC,11,i,17,1,-3
CSc1ccc(C#N)cc1NC(=O)c1ccccc1,-2,i,5,2,0
CCOC(=O)Nc1ccc(OC(=O)Oc2ccc(NC(=O)OCC)cc2)cc1,x,-1,6,12*,0
c1ccc2nc3ccccc3nc2c1,-1,-1,1,1,1
CC(=O)Nc1ccc(/C=N/NC(=O)CNS(=O)(=O)c2ccccc2)cc1,x,i,-4,0,-3
O=C1CN(S(=O)(=O)Cc2ccccc2)C[C@H]2[C@@H](c3ccc(C#Cc4cccnc4)cc3)[C@@H](CO)N12,x,x,x,0,x
N=C1c2ccccc2CN1NC(=O)CC12CC3CC(CC(C3)C1)C2,x,0,15,2,22*
OCC[C@@H]1C[C@@H](O)[C@H](O)[C@@]2(Cc3ccccc3CO2)O1,-1,i,-2,0,0
C=CCOc1ccc(/C=C2\SC(=S)N(NS(=O)(=O)c3ccccc3)C2=O)cc1,x,i,25,2,12*
O=C(C[C@H]1C[C@H]2c3cc(NS(=O)(=O)c4ccc(F)cc4)ccc3O[C@H]2[C@H](CO)O1)NCc1ccc(-c2ccccc2)cc1,-2,x,x,0,x
CC(=O)Nc1ccc(NC(=O)c2ccc3c(c2)CCN3S(C)(=O)=O)cc1,-1,-2,6,0,x
Cc1sc(-n2c(C)cc(C=C3C(=O)NC(=O)NC3=O)c2C)c(C#N)c1C,x,x,x,0,x
CC(=O)N1CC2(C1)[C@@H](c1ccc(-c3ccc(F)cc3)cc1)[C@@H](CO)N2C(C)=O,x,x,x,-1,x
C=C1CCN(Cc2ccccc2)S(=O)(=O)c2ccccc21,1,i,10,11*,-1
C[C@H]1CCCCO[C@@H](CN(C)S(=O)(=O)c2ccc(F)cc2)[C@@H](C)CN([C@@H](C)CO)C(=O)c2cc(NC(=O)Nc3cccc4ccccc34)ccc2O1,x,x,x,0,x
COc1ccc2c3c([nH]c2c1)[C@@H](CO)N(C(=O)Nc1cccc(F)c1)CC31CN(CC2CCOCC2)C1,x,x,x,1,x
CCC(=O)N1C[C@@H](C)[C@H](OC)CN(C)C(=O)c2ccc(NC(=O)C3CC3)cc2OC[C@H]1C,-6,x,x,0,x
CCCC(=O)N1N=C(c2ccccc2)CC1c1cn(C)c2ccccc12 (stereo not given),-2,0,56*,x,-1
CCOC(=O)c1c(C)[nH]c(C)c1C(=O)COC(=O)/C=C/c1ccco1,1,1,-3,10*,1
CCN=c1scc(-c2ccco2)n1/N=C/c1ccc(OC)c(O)c1,-1,i,4,-3,9.4*
C[C@@H]1CCCCO[C@H](CN(C)C(=O)Nc2ccc3c(c2)OCO3)[C@@H](C)CN([C@@H](C)CO)C(=O)c2cc(NC(=O)c3ccncc3)ccc2O1,-3,x,x,-1,x
CC(C)NC(=O)Nc1ccc2c(c1)C(=O)N([C@@H](C)CO)C[C@@H](C)[C@@H](CN(C)C(=O)c1ccncc1)OCCCC[C@H](C)O2,-2,x,x,0,x
SMILES,BioA inh,BH1578 lux ind,Yp Topo-I inh,TcdB GH inh,FadD28 binding
S=c1[nH]nc2ccccn12,-1,-1,7,26*,0
Cc1ccc(NC(=S)N(C)Cc2cn(C)c3ccccc23)cc1,-1,0,5,x,16*
O=C(O)c1ccc(NS(=O)(=O)c2ccc3c(c2)C2C=CCC2C(c2ccccc2F)N3)cc1 (stereo not given),x,1,4,0,43*
CCCn1nc(NS(=O)(=O)c2cccc3nonc23)c2cc3cccc(C)c3nc21,5,i,16,-2,9.9*
COc1ccc(Cn2c(O)c(/C=N/NC(=O)c3cccnc3)c3ccccc3c2=O)cc1,x,x,-2,2,14*
O=C(O)c1ccc2c(c1)C1C=CCC1C(c1cc3c(cc1Br)OCO3)N2 (stereo not given),x,-1,0,0,5
COc1ccccc1C(=O)Nc1cccc(Oc2c(F)c(F)c(F)c(F)c2F)c1,-2,0,16,13*,-3
C[N+]1(CCCCSc2ccc(O)cc2)CCCCC1,-3,-2,-7,22*,1
CN(C)CCNc1ccc(CO)c2sc3ccc(O)cc3c(=O)c12,x,i,-12,25*,-1
Cc1nn(C)cc1-c1n[nH]c(=S)n1-c1ccc(F)cc1,x,0,5,10*,1
C#CCSc1nnc(-c2c[nH]c3ccccc23)n1C,-4,0,-5,1,1
CCOc1ccc2nc3cc(N=Nc4ccc(N)nc4N)ccc3c(N)c2c1,x,2,-58,x,25*
COc1ccc(C(=O)NNC(=O)c2cc(C)nc3ccccc23)cc1,-1,-2,-3,-2,-1
CC(C)CC#Cc1ccc2c(c1)O[C@@H](CN(C)C(=O)CN(C)C)[C@@H](C)CN([C@@H](C)CO)S2(=O)=O,0,x,x,-1,x
COCCn1c(NC(=S)NC(=O)C2CC2)cc(=O)[nH]c1=O,-3,-3,-11,23*,0
C=CCOC(=O)c1cc(-c2ccc(/C=C3\C(=O)NC(=O)C(C#N)=C3C)o2)ccc1Cl,7,i,-19,x,20*
Cc1cccc(NC(=O)CN2C(=O)N/C(=C\c3ccccc3OCc3ccc(C(=O)O)cc3)C2=O)c1,0,-4,15,2,42*
O=c1[nH]nc(Cc2ccc(-c3ccc(Cl)cc3)o2)c2ccccc12,-2,i,68*,x,-1
CCCCCCCCCCCCCCC(O)C[N+](C)(CCO)CCO (stereo not given),x,i,-40,2,17*
Cc1ccc(NC(=O)Nc2sc(=S)n(C)c2C)cc1,0,0,-10,x,11*
NC(=S)N=Nc1c(O)cc(O)c2[nH]c(=O)ccc12,x,x,-17,0,30*
COc1ccc(OC)c(NC(=O)CSc2ccccc2)c1,2,x,9,x,-5
O=c1[nH]nc(-c2ccc(F)cc2)cc1Cc1ccccc1,x,i,18,10*,-1
Cc1cc(NS(=O)(=O)c2ccc(Nc3nc(-c4sc(N)nc4C)cs3)cc2)no1,6,i,-21,x,55*
CCOc1cc(/C=N/n2cnnc2)ccc1O,-1,-1,4,17*,-2
COc1ccc(S(=O)(=O)N2Cc3ccccc3CC2C(=O)Nc2ccc3c(c2)OCO3)cc1 (stereo not given),-2,0,16,x,-3
Cc1ccc(S(=O)(=O)NC[C@H]2CC[C@H]3[C@H](CN3Cc3cc(-c4ccccc4)on3)O2)cc1,x,x,x,0,x
Cc1ccc(CN2C(=O)CN=C(c3ccccc3)c3ccccc32)cc1,5,2,13,12*,-5
COC(=O)c1ccc(CSc2nnnn2C)o1,0,4,7,x,-4

# Assay outcomes deposited in PubChem by Broad Institute.
